Source: PubChem BioAssay
D2 ag-1 – activates the human D2 dopamine receptor; actives 0.084% (n = 360,000); activation, % (no concentration beside the values); DiscoveRx PathHunter D2 beta-arrestin, luminescence, 90 min; 100% = 57 uM dopamine signal; in the data active means activation above about 40%; inconclusive means between about 15% and that limit
Target sequence (P14416 whole entry, looked up): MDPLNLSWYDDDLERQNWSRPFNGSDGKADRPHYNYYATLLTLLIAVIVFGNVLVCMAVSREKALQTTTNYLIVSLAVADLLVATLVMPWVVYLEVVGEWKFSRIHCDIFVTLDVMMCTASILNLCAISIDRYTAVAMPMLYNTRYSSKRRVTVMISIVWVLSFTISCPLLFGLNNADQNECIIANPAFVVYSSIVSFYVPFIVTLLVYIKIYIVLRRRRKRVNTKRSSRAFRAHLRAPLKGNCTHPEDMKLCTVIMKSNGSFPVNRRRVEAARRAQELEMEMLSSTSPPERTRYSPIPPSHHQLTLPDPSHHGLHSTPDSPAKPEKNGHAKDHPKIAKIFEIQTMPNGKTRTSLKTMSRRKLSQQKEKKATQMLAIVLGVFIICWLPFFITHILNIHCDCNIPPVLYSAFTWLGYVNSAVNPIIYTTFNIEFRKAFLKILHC
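DiscoveRx PathHunter D2 beta-arrestin cells (2,100/well) attached overnight, then compound-stimulated 90 min at 37 C in HBSS/10 mM HEPES/0.1% Tween-20 buffer; beta-galactosidase complementation read by luminescence after 1 h at ambient temperature. Dopamine 57 uM final (EC100) as control.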
D2 PAM-1 – D2 dopamine receptor (human) potentiation | P14416 | HEK293 T-REx D2, calcium flux, EC20 dopamine potentiation | potentiation, % at 10 µM | actives 0.34% (n = 340,000);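 active means potentiation over 3 SD above the plate norm, cut at about 30% in these data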; further: 0% is about no effect
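Cells plated with tetracycline inducer and held overnight at 30 C; calcium dye loaded 30–90 min at room temperature; baseline taken, compound added and read 180 s; EC20 dopamine then added and read 180 s.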
D2 PAM-2 – human D2 receptor positive allosteric modulation | P14416 | DiscoveRx D2 beta-arrestin cells, luminescence, 90 min; 100% = 57 uM dopamine signal | potentiation, % (concentration not given with the values) | actives 0.23% (n = 360,000) | AID 624464; in the data active means potentiation above about 50%; inconclusive means mostly about 30% to 49%
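D2 cells co-treated with compound plus 50 nM dopamine (EC20) for 90 min at 37 deg C to detect potentiation. Beta-arrestin recruitment was read as enzyme-fragment luminescence after 1 h at ambient temperature. Full response was set by 57 uM dopamine.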
D2 antagonist – antagonizes the human D2 dopamine receptor | P14416 | HEK293 TREx D2 cells, calcium flux, dopamine EC80 | inhibition, % at 10 µM | actives 2% (n = 340,000) | AID 485344; in the data active means inhibition above about 30%; inactive means below that, where a call was filed; further: 0% is about no effect
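Antagonism is scored as inhibition of an EC80 dopamine-evoked calcium signal in a force-coupled, tetracycline-inducible HEK293 T-REx D2 line, with compound present 180 s before agonist.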
D2 ag-2 – D2 dopamine receptor (human) agonism; P14416; HEK293 T-REx D2 cells, calcium flux agonist mode; activation, % at 2 µM; actives 0.53% (n = 340,000);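 active means activation over 3 SD above normal in the single-dose calcium agonist read, cut at about 30% in these data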; further: 0% is about no effect
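Calcium-flux readout, 1 cycle/sec over 180 s following compound pin transfer, in inducible HEK293 Trex D2 cells (force-coupled); dopamine controls included. Positive calcium responses during this window marked compounds as potential agonists.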
Starred values were filed as active, the others as inactive; ? = inconclusive; nt = no result given. Sampled rows, rich in hits. Any-hit rate of the full collection: about 2.4%.

SMILES	D2 ag-1	D2 PAM-1	D2 PAM-2	D2 antagonist	D2 ag-2
CCOc1ccc(OCC)c(NC(=O)c2csc3c2CCCC3)c1	nt	10	nt	nt	-1
N/C(Cc1ccc([N+](=O)[O-])cc1)=N\OC(=O)c1ccccc1Br	41*	-11	122*	3	1
CC(=O)Nc1c(C)nn(-c2ccccc2)c1N1CCC(C(=O)NCc2cccc(F)c2)CC1	nt	-9	nt	nt	1
O=C(COc1ccc2ccccc2c1)NNC(=O)Cc1ccccc1	-1	1	-6	-12	0
O=C(NCCN1CCOCC1)c1ccc2c(c1)N(Cc1ccccc1)C(=O)CS2	0	nt	-9	-16	-1
CC(=O)N1c2ccccc2C(C)CC12CCCCC2 (centres undefined)	-6	0	-22	12	1
COc1cccc(CN2CCN(C3CCN(c4ccccc4F)CC3)CC2CCO)c1 (centres undefined)	-2	-23	-16	8	3
COC(=O)c1sccc1NC(=O)Nc1ccc(Cl)c(Cl)c1	5	-6	-15	44*	0
C/C(=N\NC(=O)CC#N)c1ccc(Oc2ccccc2)cc1	-3	39*	-3	5	1
Cn1c(=O)oc2cc(S(=O)(=O)N3CCCC(C(=O)NCCc4ccc(Cl)cc4)C3)ccc21 (centres undefined)	nt	-11	nt	nt	-1
CCOC(=O)Cn1c(=O)n(CC2CCCO2)c2nc(-c3ccc(CC)cc3)nc(C(N)=O)c21 (centres undefined)	nt	4	nt	nt	0
Cc1ccc(-c2ccc(CCC(=O)O)n2C(C)C)cc1	-2	16	-7	33*	0
OCCC1CN(Cc2cccc3nonc23)CCN1C1CCCCC1 (centres undefined)	-6	-13	-16	38*	-1
Cc1ccc(S(=O)(=O)N(C(=N)N)c2nc(N(C)C)nc(N(C)C)n2)cc1	nt	3	nt	3	-1
N/C(=N\OC(=O)c1cccc(Br)c1)c1ccc([N+](=O)[O-])cc1	51*	-7	14	1	-1
O=C(NNC(=S)Nc1ccccc1Cl)c1ccccc1Br	-10	1	-34	53*	1
COc1ccc(-c2nc(-c3ccncc3)no2)c(OC)c1	1	14	-14	58*	0
O=c1cc(-c2c(F)c(F)c(F)c(F)c2F)oc2c(F)c(F)c(F)c(F)c12	nt	-12	nt	56*	18
O=C(O)C1CCCCN1C(=O)c1ccc(S(=O)(=O)N2CCCCCC2)cc1 (centres undefined)	-3	5	-4	2	1
CCn1c2ccccc2c2cc(NC(=O)C(C)OC(=O)c3ccc(NC(=O)CC#N)cc3)ccc21 (centres undefined)	-5	4	-3	8	0
CCOc1ccc2oc(=O)cc(CN3CCN(C(=O)c4ccc(Cl)cc4)CC3)c2c1	nt	7	nt	nt	-1
O=C(c1ccc(F)cc1)C1CCN(CCn2c(=O)[nH]c3ccccc3c2=O)CC1	-5	-21	-37	58*	1
Cc1cccc(Cc2c(C)nc3nc(SCC(=O)O)nn3c2C)c1	-4	47*	-4	-6	0
COC(=O)c1[nH]c2ccccc2c1NC(=O)C(C)N1CCOCC1 (centres undefined)	-3	0	-1	nt	nt
COc1ccc(/C=N/NC(=O)c2nn(-c3ccccc3)c(=O)c3c(N)scc23)cc1	7	-3	24	-2	0
SMILES	D2 ag-1	D2 PAM-1	D2 PAM-2	D2 antagonist	D2 ag-2
CC(C)(C)CC(=O)NCC(c1ccc2c(c1)OCO2)N1CCN(c2ccccc2)CC1 (centres undefined)	nt	nt	nt	nt	20
O=C(c1ccc2nc(N3CCCCC3)sc2c1)N1CCN(Cc2ccc3c(c2)OCO3)CC1	-5	-8	-1	8	49*
COc1ccc(CN2CCC(C(N)=O)CC2)cc1OCc1ccccc1	-4	-4	0	-2	0
CC1(C)CC(NCc2ccccc2)CCO1 (centres undefined)	-3	38*	-8	-13	1
O=C(NC(=S)Nc1ccc(CN2CCOCC2)cc1)c1ccc([N+](=O)[O-])cc1Cl	1	0	-16	16	6
CCCC(=O)Nc1ccc(Oc2ccc(NC(=O)CCC)cc2)cc1	0	35*	12	-16	0
COc1ccccc1CCNC(=O)Cc1ccc(NC(=O)N2CCSc3ncccc32)cc1	nt	-2	nt	nt	0
CCOc1ccccc1CNc1ncnc2c1nc1n2CCCC1	nt	nt	nt	nt	-2
